Assay outcomes: PubChem BioAssay, National Center for Advancing Translational Sciences (NCATS)
TDP1 block – inhibitors of human tyrosyl-DNA phosphodiesterase TDP1 | Q9NUW8 | recombinant TDP1, AlphaScreen DNA substrate cleavage | Potency, µM (titrated, usually from 130 µM), for the others: top-dose activity change, negative = inhibition, usual class: inhibitors | 350,000 tested, 0.28% active; also: nearly all actives have a fitted effect of over 40% in size
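AlphaScreen read-out: signal falls as enzyme removes the 3' tyrosine-FITC from a 5'-biotinylated DNA oligo (15 nM, 5 min, RT). Enzyme was E. coli-made recombinant Tdp1 at 1 nM, exposed to compound for 15 min beforehand; beads 10 ug/ml, 10 min.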
BLM inh – blocks DNA unwinding by human BLM helicase | recombinant BLM DNA unwinding, fluorescence dequenching | P54132 | 350,000 tested, 0.2% active | Potency, µM (series often up to 56.1 µM), inactives show at the top dose activity change, negative = inhibition, hits mostly inhibitors;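 also: plate controls were vehicle for no effect and no enzyme for full effect; nearly all actives have a fitted effect of over 35% in size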
RECQ1 inh – blocks DNA unwinding by human RECQ1. P46063. RECQ1 DNA unwinding, red fluorescence kinetic read. Potency, µM (top dose mostly 57.3 µM), for inactives: at the highest dose activity, negative = inhibition, hits mostly inhibitors. 240,000 tested, 0.54% active. AID 2549;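 also: plate controls were vehicle for no effect and no enzyme for full effect; nearly all actives have a fitted effect of over 30% in size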
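RECQ1T1 50 nM; forked duplex (20 bp + 30-nt ss tails) 200 nM, ATP 2 mM final; pH 8.0, 2 mM MgCl2, 2.5 ug/ml poly(dI-dC); 15 min compound preincubation; discontinuous kinetic read over 2 h at RT.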
APE1 inh – APE1 (human) endonuclease inhibition; P27695; recombinant APE1, TAMRA/BHQ-2 abasic DNA cleavage fluorescence; Potency, µM (doses to about 65.8 µM), for inactives: at the highest dose activity change, negative = inhibition, most hits filed as inhibitors; 350,000 tested, 0.35% active;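 also: plate controls were vehicle for no effect and reference inhibitor for full effect; nearly all actives have a fitted effect of over 55% in size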
Target sequence (P27695 whole entry, looked up): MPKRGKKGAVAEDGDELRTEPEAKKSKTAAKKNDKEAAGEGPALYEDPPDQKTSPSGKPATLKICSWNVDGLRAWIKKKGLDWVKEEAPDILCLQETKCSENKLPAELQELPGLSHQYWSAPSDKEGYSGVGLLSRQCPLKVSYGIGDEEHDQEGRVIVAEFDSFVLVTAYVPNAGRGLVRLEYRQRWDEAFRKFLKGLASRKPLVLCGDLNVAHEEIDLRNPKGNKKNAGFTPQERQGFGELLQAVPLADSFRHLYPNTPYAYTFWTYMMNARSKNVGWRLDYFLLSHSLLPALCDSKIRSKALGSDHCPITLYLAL
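Step 1: APE1 (0.75 nM) with compound, 15 min RT. Step 2: add 50 nM fluorophore/quencher THF duplex. Step 3: three fluorescence reads 60 s apart (525/598 nm); read 3 minus read 1 = reaction progress.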
FEN1 inh – human FEN1 inhibition; Recombinant FEN1 flap cleavage, fluorescence, 15 min; Potency, µM (doses to about 114 µM), for the others: at the top dose activity change, negative = inhibition, actives largely listed as inhibitors; AID 588795; 390,000 tested, 0.35% active; also: nearly all actives have a fitted effect of over 65% in size
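With each library titrated from low to high concentration, compounds met 10 nM FEN1 for 15 min at room temperature before 50 nM substrate was added; readings at 0 and 15 min fed four-parameter Hill curve fits.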
* marks the source's active call; other numbers are inactive results; i = inactive; ? = inconclusive; . = no result shown; ! = a repeat was not active; [ ] = dose if it differs, or a comment. Hits are enriched below; roughly 0.92% of the tested compounds scored in any of these assays. Calls follow the shape of the dose curve; as a rule, active = well fitted curve in the direction sought with a large enough effect; inconclusive = small, poorly fitted or top-dose-only effect, or another doubt; inactive = no such curve, though single readings can be large; an effect the other way counts as inactive or inconclusive. Unless noted, % is scaled to controls: 0 for no effect and ±100 for the full control effect; potency is read from the fitted curve at half-maximal effect.

SMILES	TDP1 block	BLM inh	RECQ1 inh	APE1 inh	FEN1 inh
N/C(=N\N=C/c1ccc(-c2ccc(O)c(C(=O)O)c2)o1)N[N+](=O)[O-]	2.8µM*	52%	13µM*	7.9µM*	50µM*
COC[C@H]1OC(=O)c2coc3c2[C@@]1(C)C1=C(C3=O)C2CCC(=O)[C@@]2(C)C[C@H]1OC(C)=O (stereo not given in full)	12%[56.1 µM]	3%	35µM*	?	13µM*!
CCCCCCCC/C=C\CCCCCCCC(=O)OC[C@@H](COP(O)(O)=S)OC	.	?	25µM*	?	.
CCOP(=S)(OCC)Oc1nc(Cl)c(Cl)cc1Cl	50µM*!	-2%	-3%	27%	-4%
CC12C=CC(=O)C=C1CCC1C2=CCC2(C)C1CC[C@@H]2C(=O)CN1CCN(c2cc(N3CCCC3)nc(N3CCCC3)n2)CC1 (stereo not given in full)	15%	-15%	-4%	-5%	.
CCCCN1C(=O)/C(=C\c2ccco2)C(=O)N(CCc2ccccc2)C1=O	11%	?	32µM*	?	56µM*
COc1cc2c(cc1OC)-c1c(OC)c(OC)c(OC)c3ccnc(c13)C2=O	0%	0%	-19%	?	10µM*
[S]=[Sb][S][Sb]=[S]	.	-4%	.	.	.
COc1cc(CC2(CCc3ccncc3)C(=O)NC(=O)NC2=O)cc(OC)c1OC	3%	-7%	i	10%	0%
CCN(CC)c1ccc(/C=C2\C(=O)NC(=O)N(Cc3ccco3)C2=O)cc1	-14%	4%	?	?	?
CCCC1C(C#N)=C(N)Oc2c1c(=O)oc1ccccc21 (stereo not given)	0%	-5%	-4%	?	10%
C(=NC1CCCCC1)=NC1CCCCC1	6%	.	-1%	0%	.
CN(C)[C@H]1C(=O)C(C(N)=O)=C(O)[C@]2(O)C(=O)C3=C(O)c4c(O)cccc4[C@@](C)(O)[C@H]3C[C@@H]12	?	7%[21.4 µM]	-9%[25.9 µM]	.	.
CN[C@H]1C[C@H]2O[C@@](C)([C@H]1OC)n1c3ccccc3c3c4c(c5c6ccccc6n2c5c31)C(=O)NC4	9%	-8%	28µM*	?	.
CN1C(=O)C(=CN2CCN(C(=O)c3ccco3)CC2)C(=O)N(C)C1=S	0%	2%	-11%	21%	0%
CCCCN1C(=O)/C(=C/c2ccc(N(C)C)cc2)C(=O)N(Cc2ccco2)C1=O	6%	?	28µM*	?	?
N#CC1=C(N)Oc2c(c(=O)oc3ccccc23)C1c1ccc([N+](=O)[O-])o1 (stereo not given)	?	-3%	i	35µM*	50µM*
CN(C)[C@@H]1C(=O)C(C(N)=O)=C(O)[C@@]2(O)C(=O)C3=C(O)c4c(O)ccc(Cl)c4[C@@](C)(O)C3C[C@@H]12 (stereo not given in full)	-8%	-3%	-11%	-3%	45µM*
N.N.N.N.N.N.N.N.N.N.N.N.N.N.O.O.[Cl-].[Cl-].[Cl-].[Cl-].[Cl-].[Cl-].[Ru].[Ru].[Ru]	15%[56.1 µM]	.	14µM*	9%	.
O=[N+]([O-])c1cc(-c2ccc([As](=O)(O)O)cc2)ccc1[As](=O)(O)O	35µM*	-4%	-4%	?	.
COC(=O)C1(O)CC2OC1(C)n1c3ccccc3c3c4c(c5c6ccccc6n2c5c31)C(=O)NC4 (stereo not given)	7%[21 µM]	3%[12.4 µM]	-5%[11.5 µM]	-6%[12.4 µM]	.
c1ccc(C2CO2)cc1 (stereo not given)	11%	.	1%	26%	.
ClC1=C(Cl)C(Cl)(C2(Cl)C(Cl)=C(Cl)C(Cl)=C2Cl)C(Cl)=C1Cl	-6%	-8%	?	11µM*	.
[N-]=[N+]=[N-]	15%	.	1%	27%	.
CN(C)[C@@H]1C(=O)C(C(N)=O)=C(O)[C@@]2(O)C(=O)C3=C(O)c4c(O)cccc4[C@@](C)(O)C3[C@H](O)C12 (stereo not given in full)	.	.	.	-39%	16µM*!
OC[C@@H](O)[C@H]1O[C@@H]2O[C@H](C(Cl)(Cl)Cl)O[C@@H]2[C@H]1O	.	.	.	-6%	.
